Legend:
Assay in all cases: DAPPL (digital affinity profiling via proximity ligation, sequencing); 10 mM Tris-HCl pH 7.5, 50 mM NaCl, 1 mM DTT, 4% glycerol, room temperature, 30 min; GST-TFs on glutathione beads, 16-mer random dsDNA library, 0.1% formaldehyde crosslink after washing; high values mean tight binding
FEV = biological target: T1, FEV (Homo sapiens, UniProt Q99581 1-238); details: protein: recombinant; tags: N-terminal GST; dsDNA, one strand shown
T1 sequence: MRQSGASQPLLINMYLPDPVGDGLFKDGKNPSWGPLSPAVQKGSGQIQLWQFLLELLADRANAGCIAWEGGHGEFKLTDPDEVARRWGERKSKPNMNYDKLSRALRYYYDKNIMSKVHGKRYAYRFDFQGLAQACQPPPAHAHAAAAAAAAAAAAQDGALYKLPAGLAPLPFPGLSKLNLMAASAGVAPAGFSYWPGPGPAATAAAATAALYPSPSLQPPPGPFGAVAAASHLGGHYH
How it was run: (§1)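 Yeast served to express human transcription factors as GST fusions, which were then captured on glutathione beads and labelled with DNA barcodes. Pooled with a tag-only sample, they were incubated with 200 nmole of a 16-mer random double-stranded DNA library for 30 min at room temperature in Tris/NaCl/DTT/glycerol buffer, washed, crosslinked with 0.1% formaldehyde, ligated by proximity, amplified by PCR and sequenced. Dividing each hexamer's read frequency for a factor by its frequency for the tag-only sample gives the binding signal.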

ETV5 = ETV5 (Homo sapiens, UniProt P41161 1-510); details: protein: recombinant; tags: N-terminal GST; dsDNA, one strand shown
ETV5, sequence (P41161 whole entry): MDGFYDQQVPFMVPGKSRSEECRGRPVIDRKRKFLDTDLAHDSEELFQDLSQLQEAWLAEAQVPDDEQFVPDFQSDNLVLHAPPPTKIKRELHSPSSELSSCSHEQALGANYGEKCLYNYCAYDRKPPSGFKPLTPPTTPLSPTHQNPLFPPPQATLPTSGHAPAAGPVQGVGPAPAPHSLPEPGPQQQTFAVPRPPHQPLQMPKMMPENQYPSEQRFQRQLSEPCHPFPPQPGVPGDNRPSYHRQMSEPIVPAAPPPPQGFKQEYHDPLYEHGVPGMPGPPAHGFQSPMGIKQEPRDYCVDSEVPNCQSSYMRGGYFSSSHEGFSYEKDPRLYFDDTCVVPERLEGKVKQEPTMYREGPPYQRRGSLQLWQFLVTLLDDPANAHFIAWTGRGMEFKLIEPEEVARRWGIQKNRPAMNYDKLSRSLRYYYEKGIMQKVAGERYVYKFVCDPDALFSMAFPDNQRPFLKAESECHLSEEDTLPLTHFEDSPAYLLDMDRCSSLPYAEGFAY
How it was run: as §1

HSF1 = HSF1 (Homo sapiens, UniProt Q00613 1-529); details: protein: recombinant; tags: N-terminal GST; chain copies: 3; dsDNA, one strand shown
HSF1, sequence (Q00613 whole entry): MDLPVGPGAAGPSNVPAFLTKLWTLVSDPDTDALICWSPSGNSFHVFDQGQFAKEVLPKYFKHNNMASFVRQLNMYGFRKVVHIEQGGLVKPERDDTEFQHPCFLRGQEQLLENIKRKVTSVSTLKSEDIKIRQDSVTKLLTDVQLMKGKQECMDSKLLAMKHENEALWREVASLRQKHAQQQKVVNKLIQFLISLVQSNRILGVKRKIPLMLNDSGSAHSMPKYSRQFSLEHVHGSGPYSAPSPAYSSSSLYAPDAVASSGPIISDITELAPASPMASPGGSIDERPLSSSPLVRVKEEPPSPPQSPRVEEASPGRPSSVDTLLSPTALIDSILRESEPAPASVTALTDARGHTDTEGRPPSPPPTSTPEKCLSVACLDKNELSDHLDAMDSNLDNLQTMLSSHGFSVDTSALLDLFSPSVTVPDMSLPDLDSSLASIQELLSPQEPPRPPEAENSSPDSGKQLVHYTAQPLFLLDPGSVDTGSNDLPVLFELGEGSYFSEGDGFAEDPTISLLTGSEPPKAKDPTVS
How it was run: as §1

SPIC = biological target: T2, SPIC (Homo sapiens, UniProt Q8N5J4 1-248); details: protein: recombinant; tags: N-terminal GST; dsDNA, one strand shown
T2 sequence: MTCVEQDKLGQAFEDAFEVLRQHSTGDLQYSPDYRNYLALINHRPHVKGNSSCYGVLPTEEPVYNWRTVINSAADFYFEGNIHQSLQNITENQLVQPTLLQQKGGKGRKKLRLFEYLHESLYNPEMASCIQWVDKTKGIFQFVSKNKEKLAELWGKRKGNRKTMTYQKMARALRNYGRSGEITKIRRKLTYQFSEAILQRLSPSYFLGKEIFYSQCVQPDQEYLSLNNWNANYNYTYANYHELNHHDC
How it was run: as §1

ELF4 = ELF4 (Homo sapiens, UniProt Q99607 1-663); details: protein: recombinant; tags: N-terminal GST; dsDNA, one strand shown
ELF4, sequence (Q99607 whole entry): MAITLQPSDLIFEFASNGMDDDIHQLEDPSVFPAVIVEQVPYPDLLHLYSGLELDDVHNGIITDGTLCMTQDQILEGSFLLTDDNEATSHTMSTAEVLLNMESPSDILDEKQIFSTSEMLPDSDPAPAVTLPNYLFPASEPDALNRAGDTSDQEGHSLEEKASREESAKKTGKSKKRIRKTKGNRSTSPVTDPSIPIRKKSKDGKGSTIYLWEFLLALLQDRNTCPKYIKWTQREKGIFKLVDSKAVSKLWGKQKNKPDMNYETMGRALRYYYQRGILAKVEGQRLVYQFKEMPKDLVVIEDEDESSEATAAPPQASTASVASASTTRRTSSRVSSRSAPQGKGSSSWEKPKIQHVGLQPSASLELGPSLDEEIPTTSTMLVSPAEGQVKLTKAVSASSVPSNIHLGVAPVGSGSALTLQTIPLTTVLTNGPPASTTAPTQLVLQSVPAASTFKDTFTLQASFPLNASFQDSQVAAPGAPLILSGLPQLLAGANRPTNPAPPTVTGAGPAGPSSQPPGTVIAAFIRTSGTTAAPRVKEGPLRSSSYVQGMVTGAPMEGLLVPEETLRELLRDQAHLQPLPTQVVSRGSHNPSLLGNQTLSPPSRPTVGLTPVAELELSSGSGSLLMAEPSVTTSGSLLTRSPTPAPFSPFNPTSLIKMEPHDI
How it was run: as §1

ELK4 = biological target: T3, ELK4 (Homo sapiens, UniProt P28324-2 1-405); details: protein: recombinant; tags: N-terminal GST; dsDNA, one strand shown
T3 sequence: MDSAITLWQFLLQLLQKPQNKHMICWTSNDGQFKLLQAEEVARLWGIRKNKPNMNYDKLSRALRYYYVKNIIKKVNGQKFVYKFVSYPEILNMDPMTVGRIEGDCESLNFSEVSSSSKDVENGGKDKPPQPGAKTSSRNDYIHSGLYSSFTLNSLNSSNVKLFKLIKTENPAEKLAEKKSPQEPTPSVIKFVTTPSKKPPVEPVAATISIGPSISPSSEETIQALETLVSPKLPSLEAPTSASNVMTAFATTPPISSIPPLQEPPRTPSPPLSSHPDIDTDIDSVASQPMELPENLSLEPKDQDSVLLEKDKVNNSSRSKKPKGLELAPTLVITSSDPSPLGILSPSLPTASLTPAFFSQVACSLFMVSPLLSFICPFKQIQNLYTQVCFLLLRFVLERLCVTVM
How it was run: as §1

ETV2 = biological target: T4, ETV2 (Homo sapiens, UniProt O00321 1-342); details: protein: recombinant; tags: N-terminal GST; dsDNA, one strand shown
T4 sequence: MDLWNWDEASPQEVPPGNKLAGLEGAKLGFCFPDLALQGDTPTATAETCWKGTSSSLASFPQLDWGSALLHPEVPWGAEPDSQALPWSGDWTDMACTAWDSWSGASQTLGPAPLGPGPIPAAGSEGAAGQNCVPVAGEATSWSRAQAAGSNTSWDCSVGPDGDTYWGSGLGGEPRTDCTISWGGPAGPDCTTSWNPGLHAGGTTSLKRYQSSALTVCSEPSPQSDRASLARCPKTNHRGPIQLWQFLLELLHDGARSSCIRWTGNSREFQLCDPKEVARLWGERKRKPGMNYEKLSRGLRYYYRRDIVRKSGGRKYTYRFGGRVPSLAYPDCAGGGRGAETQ
How it was run: as §1

ELF3 = biological target: T5, ELF3 (Homo sapiens, UniProt P78545 1-371); details: protein: recombinant; tags: N-terminal GST; dsDNA, one strand shown
T5 sequence: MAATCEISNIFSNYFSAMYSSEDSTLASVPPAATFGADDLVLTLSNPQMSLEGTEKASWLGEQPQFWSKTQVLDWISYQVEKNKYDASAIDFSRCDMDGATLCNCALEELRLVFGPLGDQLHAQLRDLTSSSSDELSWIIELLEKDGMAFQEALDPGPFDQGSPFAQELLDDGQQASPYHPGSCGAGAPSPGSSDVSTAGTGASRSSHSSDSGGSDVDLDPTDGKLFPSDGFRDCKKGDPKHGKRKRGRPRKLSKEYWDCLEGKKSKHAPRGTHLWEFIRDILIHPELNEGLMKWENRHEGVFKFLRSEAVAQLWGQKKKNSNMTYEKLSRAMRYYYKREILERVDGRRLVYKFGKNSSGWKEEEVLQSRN
How it was run: as §1

CRX = CRX (Homo sapiens, UniProt O43186 1-299); details: protein: recombinant; tags: N-terminal GST; dsDNA, one strand shown
CRX, sequence (O43186 whole entry): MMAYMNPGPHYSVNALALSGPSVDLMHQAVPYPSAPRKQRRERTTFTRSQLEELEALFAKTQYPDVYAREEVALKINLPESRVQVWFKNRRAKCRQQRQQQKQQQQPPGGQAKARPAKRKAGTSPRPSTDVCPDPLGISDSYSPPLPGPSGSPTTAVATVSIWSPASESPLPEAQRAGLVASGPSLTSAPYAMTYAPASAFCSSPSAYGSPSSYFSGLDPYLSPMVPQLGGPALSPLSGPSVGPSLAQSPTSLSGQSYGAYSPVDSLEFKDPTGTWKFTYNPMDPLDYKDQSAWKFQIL
How it was run: as §1

ETV1 = ETV1 (Homo sapiens, UniProt P50549 1-477); details: protein: recombinant; tags: N-terminal GST; dsDNA, one strand shown
ETV1, sequence (P50549 whole entry): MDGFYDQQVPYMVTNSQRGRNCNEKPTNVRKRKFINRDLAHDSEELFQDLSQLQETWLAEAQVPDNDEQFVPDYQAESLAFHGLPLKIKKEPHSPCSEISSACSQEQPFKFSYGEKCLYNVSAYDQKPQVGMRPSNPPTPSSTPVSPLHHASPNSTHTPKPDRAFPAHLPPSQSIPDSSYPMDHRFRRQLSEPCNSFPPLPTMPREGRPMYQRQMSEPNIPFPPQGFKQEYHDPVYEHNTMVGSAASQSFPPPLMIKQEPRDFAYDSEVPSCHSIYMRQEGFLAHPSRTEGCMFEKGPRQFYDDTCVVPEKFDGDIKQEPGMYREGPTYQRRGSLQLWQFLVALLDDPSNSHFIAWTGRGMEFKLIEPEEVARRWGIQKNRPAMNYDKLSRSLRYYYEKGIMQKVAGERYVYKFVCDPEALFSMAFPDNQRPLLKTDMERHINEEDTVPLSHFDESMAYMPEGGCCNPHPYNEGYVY
How it was run: as §1

ERF = biological target: T6, ERF (Homo sapiens, UniProt P50548 1-548); details: protein: recombinant; tags: N-terminal GST; dsDNA, one strand shown
T6 sequence: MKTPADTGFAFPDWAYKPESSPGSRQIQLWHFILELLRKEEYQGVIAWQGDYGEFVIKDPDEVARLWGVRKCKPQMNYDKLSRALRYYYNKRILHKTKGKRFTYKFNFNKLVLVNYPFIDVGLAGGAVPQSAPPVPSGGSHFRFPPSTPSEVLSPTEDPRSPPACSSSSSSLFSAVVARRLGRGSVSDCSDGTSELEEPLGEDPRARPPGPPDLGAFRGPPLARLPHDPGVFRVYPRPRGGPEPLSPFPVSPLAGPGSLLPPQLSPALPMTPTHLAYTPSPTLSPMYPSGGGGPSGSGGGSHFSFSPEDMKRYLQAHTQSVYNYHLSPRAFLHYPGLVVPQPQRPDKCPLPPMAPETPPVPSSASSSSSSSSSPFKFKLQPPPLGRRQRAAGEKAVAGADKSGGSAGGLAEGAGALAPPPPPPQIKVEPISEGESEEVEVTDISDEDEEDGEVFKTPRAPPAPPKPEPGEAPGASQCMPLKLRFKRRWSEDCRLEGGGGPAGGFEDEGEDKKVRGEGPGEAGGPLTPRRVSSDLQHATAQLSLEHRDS
How it was run: as §1

ETV3L = biological target: T7, ETV3L (Homo sapiens, UniProt Q6ZN32 1-361); details: protein: recombinant; tags: N-terminal GST; dsDNA, one strand shown
T7 sequence: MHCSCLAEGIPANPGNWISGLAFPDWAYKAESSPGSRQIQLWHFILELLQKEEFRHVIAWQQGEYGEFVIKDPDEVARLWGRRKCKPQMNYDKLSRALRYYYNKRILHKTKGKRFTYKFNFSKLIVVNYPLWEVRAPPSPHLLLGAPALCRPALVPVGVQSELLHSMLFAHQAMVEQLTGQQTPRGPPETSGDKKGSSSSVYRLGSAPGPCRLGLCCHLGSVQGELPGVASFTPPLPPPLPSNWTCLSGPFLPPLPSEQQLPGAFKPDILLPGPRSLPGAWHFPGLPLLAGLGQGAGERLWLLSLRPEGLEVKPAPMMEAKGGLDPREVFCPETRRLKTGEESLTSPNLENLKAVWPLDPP
How it was run: as §1

ETS2 = biological target: T8, ETS2 (Homo sapiens, UniProt P15036 1-469); details: protein: recombinant; tags: N-terminal GST; dsDNA, one strand shown
T8 sequence: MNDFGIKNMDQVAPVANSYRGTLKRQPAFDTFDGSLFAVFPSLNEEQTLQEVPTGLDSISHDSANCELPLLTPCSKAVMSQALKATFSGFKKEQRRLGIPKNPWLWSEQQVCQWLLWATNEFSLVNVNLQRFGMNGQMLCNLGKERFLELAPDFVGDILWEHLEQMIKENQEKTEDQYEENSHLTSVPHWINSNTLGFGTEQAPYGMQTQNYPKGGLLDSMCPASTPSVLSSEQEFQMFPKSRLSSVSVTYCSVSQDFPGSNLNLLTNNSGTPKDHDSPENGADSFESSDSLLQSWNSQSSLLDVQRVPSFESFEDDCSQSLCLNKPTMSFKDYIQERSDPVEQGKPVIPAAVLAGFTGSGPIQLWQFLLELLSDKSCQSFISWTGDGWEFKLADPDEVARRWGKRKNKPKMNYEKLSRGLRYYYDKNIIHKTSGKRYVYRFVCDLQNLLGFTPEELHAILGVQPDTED
How it was run: as §1

SPDEF = biological target: T9, SPDEF (Homo sapiens, UniProt O95238 1-335); details: protein: recombinant; tags: N-terminal GST; dsDNA, one strand shown
T9 sequence: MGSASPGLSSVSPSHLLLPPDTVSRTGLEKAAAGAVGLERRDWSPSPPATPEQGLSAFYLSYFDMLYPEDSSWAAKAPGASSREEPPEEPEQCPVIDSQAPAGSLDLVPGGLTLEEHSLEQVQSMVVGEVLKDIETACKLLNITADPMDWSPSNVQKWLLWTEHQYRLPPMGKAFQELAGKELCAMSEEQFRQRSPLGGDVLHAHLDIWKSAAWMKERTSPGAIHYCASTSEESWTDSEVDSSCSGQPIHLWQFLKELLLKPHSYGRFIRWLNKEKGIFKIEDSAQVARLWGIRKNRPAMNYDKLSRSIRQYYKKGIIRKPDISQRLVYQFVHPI
How it was run: as §1

ETV7 = biological target: T10, ETV7 (Homo sapiens, UniProt Q9Y603 1-341); details: protein: recombinant; tags: N-terminal GST; dsDNA, one strand shown
T10 sequence: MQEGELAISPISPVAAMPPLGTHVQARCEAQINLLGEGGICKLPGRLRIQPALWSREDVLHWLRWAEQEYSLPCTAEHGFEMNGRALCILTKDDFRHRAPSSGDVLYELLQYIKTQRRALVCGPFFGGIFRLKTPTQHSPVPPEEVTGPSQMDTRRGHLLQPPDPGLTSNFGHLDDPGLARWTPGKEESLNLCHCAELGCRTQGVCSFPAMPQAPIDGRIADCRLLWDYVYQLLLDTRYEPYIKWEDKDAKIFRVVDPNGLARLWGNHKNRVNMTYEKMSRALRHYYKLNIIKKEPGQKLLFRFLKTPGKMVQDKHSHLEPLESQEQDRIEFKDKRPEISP
How it was run: as §1

ELF5 = biological target: T11, ELF5 (Homo sapiens, UniProt Q9UKW6-2 1-255); details: protein: recombinant; tags: N-terminal GST; dsDNA, one strand shown
T11 sequence: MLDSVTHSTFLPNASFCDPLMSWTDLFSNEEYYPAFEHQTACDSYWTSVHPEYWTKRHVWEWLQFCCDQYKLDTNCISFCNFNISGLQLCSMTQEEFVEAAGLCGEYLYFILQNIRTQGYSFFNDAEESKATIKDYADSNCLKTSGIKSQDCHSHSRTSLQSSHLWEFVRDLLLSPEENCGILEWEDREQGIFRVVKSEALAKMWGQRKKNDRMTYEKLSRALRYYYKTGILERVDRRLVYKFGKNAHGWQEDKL
How it was run: as §1

ETV3 = biological target: T12, ETV3 (Homo sapiens, UniProt P41162-2 1-143); details: protein: recombinant; tags: N-terminal GST; dsDNA, one strand shown
T12 sequence: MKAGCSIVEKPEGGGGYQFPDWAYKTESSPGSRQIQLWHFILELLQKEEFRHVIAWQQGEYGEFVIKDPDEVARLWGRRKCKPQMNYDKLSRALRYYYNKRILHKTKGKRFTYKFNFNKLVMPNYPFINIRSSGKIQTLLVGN
How it was run: as §1

ETV6 = ETV6 (Homo sapiens, UniProt P41212 1-452); details: protein: recombinant; tags: N-terminal GST; dsDNA, one strand shown
ETV6, sequence (P41212 whole entry): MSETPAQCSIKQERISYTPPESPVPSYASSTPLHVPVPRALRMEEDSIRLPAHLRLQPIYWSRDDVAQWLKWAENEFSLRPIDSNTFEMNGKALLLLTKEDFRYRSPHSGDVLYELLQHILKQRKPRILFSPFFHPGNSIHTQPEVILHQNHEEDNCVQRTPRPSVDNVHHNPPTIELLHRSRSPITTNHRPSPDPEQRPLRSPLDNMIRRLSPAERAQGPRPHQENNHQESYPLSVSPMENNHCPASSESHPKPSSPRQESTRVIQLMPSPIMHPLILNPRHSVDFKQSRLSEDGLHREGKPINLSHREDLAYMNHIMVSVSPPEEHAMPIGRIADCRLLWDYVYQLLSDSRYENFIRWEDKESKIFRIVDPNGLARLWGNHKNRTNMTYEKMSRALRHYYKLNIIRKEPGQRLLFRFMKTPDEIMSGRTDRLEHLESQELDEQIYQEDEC
How it was run: as §1

## CTTTGC
FEV
  binding signal: 1.19 fold enrichment (6-mer frequency, TF over GST control)
ETV5
  binding signal: 1.32 fold enrichment (6-mer frequency, TF over GST control)
HSF1
  binding signal: 1.25 fold enrichment (6-mer frequency, TF over GST control)
SPIC
  binding signal: 1.45 fold enrichment (6-mer frequency, TF over GST control)
ELF4
  binding signal: 1.36 fold enrichment (6-mer frequency, TF over GST control)
ELK4
  binding signal: 1.32 fold enrichment (6-mer frequency, TF over GST control)
ETV2
  binding signal: 1.4 fold enrichment (6-mer frequency, TF over GST control)
ELF3
  binding signal: 1.46 fold enrichment (6-mer frequency, TF over GST control)
CRX
  binding signal: 1.33 fold enrichment (6-mer frequency, TF over GST control)
ETV1
  binding signal: 1.35 fold enrichment (6-mer frequency, TF over GST control)
ERF
  binding signal: 1.32 fold enrichment (6-mer frequency, TF over GST control)
ETV3L
  binding signal: 1.33 fold enrichment (6-mer frequency, TF over GST control)
ETS2
  binding signal: 1.34 fold enrichment (6-mer frequency, TF over GST control)
SPDEF
  binding signal: 1.24 fold enrichment (6-mer frequency, TF over GST control)
ETV7
  binding signal: 1.28 fold enrichment (6-mer frequency, TF over GST control)
ELF5
  binding signal: 1.29 fold enrichment (6-mer frequency, TF over GST control)
ETV3
  binding signal: 1.37 fold enrichment (6-mer frequency, TF over GST control)
ETV6
  binding signal: 1.18 fold enrichment (6-mer frequency, TF over GST control)

Source: article PMC7862700, “An all-to-all approach to the identification of sequence-specific readers for epigenetic DNA modifications on cytosine”
